According to PubChem BioAssay (NCATS):
Results filed as inconclusive are left out. Entries that show only a call come without a potency. A number with no mark means an inactive call. The source made the active and inactive calls. Calls come from the whole dose curve; as a rule, active = well fitted curve in the direction sought with a large enough effect; inconclusive = small, poorly fitted or top-dose-only effect, or another doubt; inactive = no such curve, though single readings can be large; an effect the other way counts as inactive or inconclusive. Where a SMILES comes first, the peptide text is derived from it.

Experiments:
[1] = system: Zika virus NS2B-NS3 protease; test: Primary screen GU AMC qHTS for Zika virus inhibitors (AID 1347154); note: nearly all actives have a fitted effect of over 70% in size
Outline: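 Fluorogenic AMC-substrate cleavage by noncovalent NS2B-NS3 protease complex (25 nM, pH 8.0 Tris buffer with Tween 20) followed for 15 minutes at room temperature (~20% conversion). Percent inhibition from ex340/em450 signal change, fitted by 4-parameter Hill equation.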

[2] = Primary qHTS for small molecule stabilizers of the endoplasmic reticulum resident proteome: Secreted ER Calcium Modulated Protein (SERCaMP) assay (AID 1508630)
Outline: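 The SH-SY5Y reporter protocol was run at 3 concentrations up to 38.3 uM (primary) or 11 concentrations (follow-up): 16 h compound, 100 nM thapsigargin for 4 h, then extracellular luciferase luminescence.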
Potency is the fitted concentration of half-maximal effect.

| Compound | Potency [1] | Potency [2] | activity change, negative = inhibition [1] | activity change, negative = inhibition [2] |
| --- | --- | --- | --- | --- |
| CC(=O)N[C@@H](CSC/C=C(\C)CC/C=C(\C)CC/C=C(\C)CCC=C(C)C)C(=O)O | inactive | inactive |  |  |
| CCCCC/C=C\C\C=C/C=C/C=C/[C@@H](SC[C@H](N)C(=O)O)[C@@H](O)CCCC(=O)O |  |  | 5.9% [at 0.59 µM] | -5.61% [at 0.478 µM] |
| CCCC1OC2CC3C4CCC5=CC(=O)C=CC5(C)C4C(O)CC3(C)C2(C(=O)CO)O1 (stereo not given) | inactive | inactive |  |  |
| C=NCc1cc2c(OC[C@@H](O)CNC(C)(C)C)cccc2[nH]1 | inactive | inactive |  |  |
| CCCCCCCCCC(=O)N[C@H](CN1CCOCC1)[C@H](O)c1ccccc1 |  |  | 6.71% [at 6.83 µM] | 9.26% [at 3.88 µM] |
| N#C/C(=C\c1cc(Cl)cc(Cl)c1)c1cccnc1 | inactive | inactive |  |  |
| N[C@@]1(C(=O)O)CO[C@H]2[C@H](C(=O)O)[C@H]21 | inactive | inactive |  |  |
| COc1c(O)c2c(=O)cc(OC)c3c4c(OC)cc(=O)c5c(O)c(OC)c(C[C@@H](C)OC(=O)c6ccccc6)c(c(c1C[C@@H](C)OC(=O)Oc1ccc(O)cc1)c23)c54 |  |  | 10.7% [at 4.99 µM] | 121% [at 3.88 µM] |
| COC(=O)CNC(=O)C(=O)OC |  |  | 11.4% [at 6.83 µM] | -16.2% [at 3.88 µM] |
| CCCCC/C=C\C/C=C\C/C=C\C/C=C\CCCC(=O)O[C@@H](CO)COCCCCCCCCCCCCCCCC |  |  | 9.81% [at 6.83 µM] | -14% [at 3.88 µM] |
| C=C1CC2COC(=O)C2(Cc2ccc3ccccc3c2)C1 (stereo not given) | inactive | inactive |  |  |
| O=C(Nc1ccccc1)C12CC1/C(=N\O)c1ccccc1O2 (stereo not given) | inactive | inactive |  |  |
| CCCN(C/C=C/I)C1CCc2cccc(O)c2C1 (stereo not given) | inactive | inactive |  |  |
| CCCN1CCCC(c2cccc(S(C)(=O)=O)c2)C1 (stereo not given) | inactive | inactive |  |  |
| Oc1ccc(-c2c(-c3ccccc3)nn3c(C(F)(F)F)cc(C(F)(F)F)nc23)cc1 | inactive | inactive |  |  |
| COC(=O)[C@H]1C2CC3c4[nH]c5ccccc5c4CCN3CC2CC[C@@H]1O (stereo not given in full) | inactive | inactive |  |  |
| CC(C)[C@@H]1NC(=O)[C@H](Cc2ccccc2)NC(=O)[C@@H](CC(=O)O)NC(=O)CNC(=O)[C@H](CCCNC(=N)N)NC1=O | inactive | inactive |  |  |
| C[C@]12CC[C@@H](O)C[C@@H]1CC[C@@H]1[C@@H]2CC[C@]2(C)C=CC[C@@H]12 | inactive | inactive |  |  |
| COC(=O)[C@@H]1[C@H]2C[C@H]3c4[nH]c5ccccc5c4CCN3C[C@H]2CC[C@@H]1O | inactive | inactive |  |  |
| OCc1cc2c(cn1)[nH]c1ccccc12 | 26.7 µM (active) | inactive |  |  |

| Compound | Potency [1] | Potency [2] | activity change, negative = inhibition [1] | activity change, negative = inhibition [2] |
| --- | --- | --- | --- | --- |
| OC[C@H]1O[C@@H](n2cnc3c(NC4CCCC4)nc(Cl)nc32)[C@H](O)[C@@H]1O | inactive | inactive |  |  |
| Nc1ccccc1C(=O)C[C@H](N)C(=O)O | inactive | inactive |  |  |
| CC/C=C\C/C=C\C/C=C\CCCCCCCCCCCC(=O)O |  |  | -2.15% [at 6.83 µM] | 10.3% [at 3.88 µM] |
| CCCCCCCC/C=C\C/C=C\C/C=C\CCCC(=O)NCCO |  |  | 9.89% [at 6.83 µM] | -21.6% [at 3.88 µM] |
| CC1=C(/C=C/C(C)=C/C=C/C(C)=C/C(=O)O)C(C)(C)CCC1O (stereo not given) | inactive | inactive |  |  |
| CCCCC[C@H](O)/C=C/[C@H]1C=CC(=O)[C@@H]1CCCCCCC(=O)O |  |  | 16.3% [at 6.83 µM] | -11.3% [at 3.88 µM] |
| COc1ccc(-n2[nH]c3c4c(ncc3c2=O)CCCCC4)cc1 | inactive | inactive |  |  |
| CCc1c2c(nc3ccc(OC(=O)N4CCC(N5CCCCC5)CC4)cc13)-c1cc3c(c(=O)n1C2)COC(=O)C3(O)CC (stereo not given) | 29.9 µM (active) | inactive |  |  |
| Nc1ncnc2c1ncn2[C@H]1O[C@@H](CSCC[C@@H](N)C(=O)O)[C@H](O)[C@@H]1O | inactive | inactive |  |  |
| NCCNC(=O)Cc1ccc(NC(=O)Cc2ccc(Nc3ncnc4c3ncn4[C@@H]3O[C@H](CO)[C@@H](O)[C@H]3O)cc2)cc1 | inactive | inactive |  |  |
| Cc1nc(N=Nc2cc([N+](=O)[O-])ccc2Cl)c(COP(=O)(O)O)c(C=O)c1O | inactive | inactive |  |  |
| NC(C(=O)O)c1cc(O)cc(O)c1 (stereo not given) | inactive | inactive |  |  |
| O=C(O)/C=C1\CCCc2ccccc2C1O (stereo not given) | inactive | inactive |  |  |
| CCCCCCCCCCC1=C(C)C(=O)C(OC)=C(OC)C1=O | inactive | inactive |  |  |
| CCCCCCCCCCCCCCC[C@@H](O)[C@H](CO)NC(C)=O |  |  | 7.2% [at 6.83 µM] | -11.4% [at 3.88 µM] |
| CCCCC/C=C\C/C=C\C/C=C\C/C=C\CCCC(=O)O[C@@H](CO)COC(=O)CCCCCCCCCCCCCCCCC |  |  | 6.26% [at 6.83 µM] | -0.0647% [at 3.88 µM] |
| CC(C)[C@H](O)CC[C@@H](C)C1CC[C@H]2C3CC=C4C[C@@H](O)CC[C@]4(C)C3CC[C@]12C (stereo not given in full) | inactive | inactive |  |  |
| CC(C)C[C@H](NC(=O)[C@H](Cc1ccccc1)NC(=O)CNC(=O)CNC(=O)[C@@H](N)Cc1ccc(O)cc1)C(=O)N[C@@H](CCCN=C(N)N)C(=O)N[C@@H](CCCN=C(N)N)C(=O)N[C@@H](CCC(N)=O)C(=O)N[C@@H](Cc1ccccc1)C(=O)N[C@@H](CCCCN)C(=O)N[C@H](C(=O)N[C@H](C(=O)N[C@H](C(=O)O)[C@@H](C)O)C(C)C)C(C)C |  |  | 3.02% [at 6.83 µM] | -2% [at 3.88 µM] |
| CCCCCC(=O)/C=C/C=C\CCCCCCCC(=O)O |  |  | 0.325% [at 0.59 µM] | -7.64% [at 0.478 µM] |
| CCCCC(C)(O)C/C=C/[C@H]1[C@H](O)CC(=O)[C@@H]1CCCCCCC(=O)O (stereo not given in full) |  |  | 14% [at 6.83 µM] | -15.4% [at 3.88 µM] |

| Compound | Potency [1] | Potency [2] | activity change, negative = inhibition [1] | activity change, negative = inhibition [2] |
| --- | --- | --- | --- | --- |
| C[C@H](N)CCCP(=O)(O)O | inactive | inactive |  |  |
| CCCC(=O)NCCc1c(I)[nH]c2ccc(OC)cc12 | inactive | inactive |  |  |
| H-EQKQLQ-OH |  |  | 7.08% [at 6.83 µM] | -18.8% [at 3.88 µM] |
| CN1C/C(=C/c2ccc(B(O)O)cc2)C(=O)/C(=C/c2ccc(B(O)O)cc2)C1 | inactive | inactive |  |  |
| NC1=NC2C(N=C(Br)N2[C@@H]2O[C@H]3COP(=O)(O)O[C@@H]3[C@@H]2O)C(=O)N1 (stereo not given in full) | inactive | inactive |  |  |
| CNCC(=O)NCC(=O)N[C@@H](Cc1ccccc1)C(=O)N[C@@H](CC(C)C)C(=O)O (HELM PEPTIDE1{[Sar].G.F.L}$$$$V2.0) |  |  | 7.91% [at 6.83 µM] | -6.57% [at 3.88 µM] |
| CC(C)C(N)C(=O)O (stereo not given) | inactive | inactive |  |  |
| Nc1c(S(=O)(=O)O)cc(Nc2cccc3ccccc23)c2c1C(=O)c1ccccc1C2=O | inactive | inactive |  |  |
| NC(C(=O)O)c1cccc(O)c1 (stereo not given) | inactive | inactive |  |  |
| NS(=O)(=O)c1nn2cc(-c3ccccc3)nc2s1 | inactive | inactive |  |  |
| CC(C)c1cnc(NC(=O)Cc2ccccc2)s1 | inactive | inactive |  |  |
| O=C(NCCCCCCNC(=O)ON=C1CCCCC1)ON=C1CCCCC1 | inactive | inactive |  |  |
| CO[C@H]1C[C@@H]2CC[C@@H](C)[C@@](O)(O2)C(=O)C(=O)N2CCCC[C@H]2C(=O)OC([C@H](C)C[C@@H]2CC[C@@H](O)[C@H](OC)C2)CC(=O)[C@H](C)/C=C(\C)[C@@H](O)[C@@H](OC)C(=O)[C@H](C)C[C@H](C)/C=C/C=C/C=C/1C (stereo not given in full) | inactive | inactive |  |  |
| NCCCC[C@@H](N)C(=O)O | inactive | inactive |  |  |
| Nc1nc2c(ncn2[C@@H]2O[C@H](COP(=O)(O)OP(=O)(O)OP(=O)(O)O)[C@@H](O)C2O)c(=O)[nH]1 (stereo not given in full) | inactive | inactive |  |  |
| CCC1Cc2cc(O)ccc2C2=C1c1ccc(O)cc1CC2CC (stereo not given) | 3.77 µM (active) | inactive |  |  |
| CC(=O)NC1C(OC2OC(CC(O)C3OC([N+]4=CCC(=O)NC4=O)C(O)C3O)C(O)C(O)C2NC(=O)/C=C/CCCCCCCCC(C)C)OC(CO)C(O)C1O (stereo not given) | inactive | 1 µM (active) |  |  |
| Nc1ncnc2c1ncn2[C@@H]1O[C@H](C(=O)NC2CC2)[C@@H](O)[C@H]1O | inactive | inactive |  |  |
| COC(=O)/C=C/c1cc(O)ccc1O | inactive | inactive |  |  |
| COC(C)(C)CCCC(C)C/C=C/C(C)=C/C(=O)O (stereo not given) | inactive | inactive |  |  |
